Source: PubChem (several laboratories)
Sampled rows, rich in hits. Any-hit rate of the full collection: about 0.5%.
Tat export inh – E. coli Tat transport inhibition | E. coli MC4100 TorA-mCherry Tat export, fluorescence | inhibition, % at 10 µM | hit rate 0.036% among 340,000;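 active = mean replicate inhibition at least 50% and at least half of replicates individually reaching 50%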;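 also: exported cargo escapes ClpAP degradation while cytoplasmic cargo is degraded and loses fluorescence; 0% = median of neutral control wells and 100% = median of NaSCN control wells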
phage Ecoli inh – E. coli growth loss with phage present | growth absorbance | inhibition, % at 11.9 µM | hit rate 0.26% among 360,000 | AID 651602; in the data active = inhibition above about 11%
E coli growth-1 – blocks Escherichia coli growth; OD600, 23 h; active compounds read low; OD600 absorbance (test concentration not listed); hit rate 0.21% among 330,000; AID 1053175;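 active = OD600 absorbance below the run mean of sample wells minus 3.6 SD, in any replicate, cut at about 0.56 in these data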
AddAB inh – less growth of phage-infected E. coli with AddAB. E. coli expressing H. pylori AddAB, absorbance growth. inhibition, % at 11.9 µM. hit rate 0.29% among 330,000. AID 435030; in the data active = inhibition above about 12%;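 also: 0% = vehicle wells of infected cells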
E coli growth-2 – reduces bacterial viability in AddAB counter-screen; inhibition, % at 11.9 µM; E. coli V3065 growth, OD600 absorbance, 18 h; AID 449728; hit rate 0.27% among 330,000;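 active = inhibition above the campaign's mean inhibition across all tested compounds plus 3 SD, cut at about 9.9% in these data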;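 also: uninfected addAB+ strain grown without phage in ampicillin broth; 0% = DMSO wells and 100% = ciprofloxacin 0.95 µg/ml wells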
AddAB confirm – growth loss of T4-infected E. coli expressing H. pylori AddAB, confirmed. shares compounds with AddAB inh. E. coli V3065 expressing H. pylori AddAB, T4 phage, OD; T4 phage with gene 2 nonsense mutations. inhibition, % at 11.9 µM. hit rate 64% among 880;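 active = mean inhibition above a set limit taken from the earlier primary screen, cut at about 13% in these data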;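 also: higher means less bacterial growth since AddAB block lets phage replicate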
RecBCD counter – reduces growth of phage-infected RecBCD+ E. coli, AddAB inhibitor counter-screen; shares compounds with AddAB inh; hit rate 73% among 880; E. coli V66 + mutant T4 phage, OD growth; inhibition, % at 11.9 µM;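 active = mean inhibition above the mean of solvent-only control wells plus 3 SD, cut at about 4% in these data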;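 also: optical density read after an 18 h incubation at 37 °C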
bact viab count – counter-screen: bacterial growth inhibition; AID 488956; shares compounds with AddAB inh; inhibition, % at 11.9 µM; hit rate 35% among 880; bacterial viability, absorbance (AddAB counterscreen); in the data active = inhibition above about 25%
RecBCD conf – confirmation: growth loss of phage-infected RecBCD+ E. coli (RecBCD inhibitor screen); shares compounds with phage Ecoli inh; E. coli V66 + T4 2- phage, growth OD; inhibition, % at 11.9 µM; hit rate 45% among 890; AID 651982;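 active = mean inhibition over triplicates exceeding the hit threshold derived in the original primary screen, cut at about 11% in these data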
Ecoli viability – bacterial viability inhibition counter-screen for RecBCD; shares compounds with phage Ecoli inh; E. coli viability, absorbance (OD) growth; inhibition, % at 11.9 µM; hit rate 29% among 890; AID 651983; in the data active = inhibition above about 20%;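 also: E. coli strain V66 grown with compound alone and no phage infection; 0% = bacteria with DMSO vehicle only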
AddAB counter – growth loss of phage-infected AddAB E. coli, RecBCD counter-screen; hit rate 45% among 890; shares compounds with phage Ecoli inh; inhibition, % at 11.9 µM; E. coli expressing H. pylori AddAB + T4 phage, OD growth; gene 2 mutant T4, recBCD-deleted host;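 active = mean inhibition above the solvent-only control wells' mean plus 3 SD, cut at about 22% in these data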;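 also: higher means less bacterial growth from phage killing when AddAB is blocked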
The depositor's hits bear a star; . = no result shown; + = active, no number.

SMILES | Tat export inh | phage Ecoli inh | E coli growth-1 | AddAB inh | E coli growth-2 | AddAB confirm | RecBCD counter | bact viab count | RecBCD conf | Ecoli viability | AddAB counter
O=C(CNC(=S)N(CCCN1CCOCC1)Cc1cccs1)NCCN1CCOCC1 | -3.0 | 1.6 | 0.674 | 4.7 | 2.0 | . | . | . | . | . | .
CC1CN(C(C)CO)C(=O)c2cc(NC(=O)Cn3cnnn3)ccc2OC1CN(C)S(=O)(=O)c1cn(C)cn1 (configuration not stated) | . | . | 0.655 | . | . | . | . | . | . | . | .
COc1ccc(OC)c(C=NNC(=O)c2cnccn2)c1 | . | . | 0.671 | . | . | . | . | . | . | . | .
O=c1c(O)c(-c2cccs2)oc2ccccc12 | 2.7 | 12.5* | 0.676 | 22.7* | 24.8* | 9.4 | 10.8* | 3.6 | 4.8 | 8.2 | 11.9
CC(C)C(=O)NC(c1ccc(Cl)cc1Cl)c1ccc2cccnc2c1O (configuration not stated) | 2.7 | 19.1* | 0.649 | 20.2* | 29.4* | 19.6* | 20.0* | 19.3 | 11.4* | 13.0 | 22.0*
O=C(CCN1CCOCC1)c1ccccc1 | -30.1 | 2.4 | 0.618 | 6.5 | -2.5 | . | . | . | . | . | .
O=[N+]([O-])c1cc(Cl)c2cccnc2c1O | -8.7 | 52.2* | 0.067* | 68.0* | 61.7* | 62.6* | 70.0* | 62.7* | 78.4* | 79.3* | 63.1*
C[C@@]12CCC=CC1C(c1ccc(C=Cc3ccccc3)cc1F)N(Cc1ccccc1)C2=O (some centres not stated) | . | . | 0.735 | . | . | . | . | . | . | . | .
O=C1c2ccccc2NC(c2ccc(-c3ccc(C(F)(F)F)cc3)o2)N1O (configuration not stated) | -11.0 | 14.9* | 0.656 | 17.4* | 21.1* | 17.1* | 7.7* | 5.8 | 7.5 | 7.9 | 12.3
COc1c(O)cc2oc(-c3ccc(O)cc3)cc(=O)c2c1O | -7.2 | 3.0 | 0.63 | 3.3 | -1.0 | . | . | . | . | . | .
CC(=O)NNC(=S)NC(=O)c1ccc(C)cc1 | 2.9 | 0.1 | 0.716 | -3.9 | -5.9 | . | . | . | . | . | .
O=C1NCCOc2ccccc21 | . | 4.3 | . | . | . | . | . | . | . | . | .
COC(=O)C(C)NC(=O)Nc1ccc(OC)cc1OC (configuration not stated) | . | . | 0.639 | . | . | . | . | . | . | . | .
c1coc(CNc2nc3ccccc3s2)c1 | -1.1 | 1.2 | 0.677 | -1.7 | 2.1 | . | . | . | . | . | .
Cc1ccc(C)c(S(=O)(=O)N2CCN(Cc3ccc(O)c4ncccc34)CC2)c1 | 1.3 | 17.1* | 0.659 | 17.4* | 15.8* | 12.6* | 15.0* | 10.1 | 8.2 | 13.0 | 19.4
Oc1ccc(Cl)cc1CNCc1ccc(Cl)cc1 | -3.0 | 4.6 | 0.614 | 3.9 | 0.3 | . | . | . | . | . | .
Cc1nc(SCC(=O)Nc2ccc(N3CCOCC3)cc2)nc(C)c1C | -10.5 | 13.5* | 0.665 | 13.6* | 13.1* | 9.0 | 9.1* | 4.5 | 6.1 | 9.8 | 0.4
CCCCOc1ccc(C(=O)NNC(=S)NC(=O)CC)cc1 | 1.5 | . | 0.557 | -6.7 | -4.6 | . | . | . | . | . | .
CCC(=O)N1CCN(c2ccc(Cl)cc2NC(=O)c2ccc([N+](=O)[O-])o2)CC1 | 1.5 | 2.1 | 0.723 | 3.1 | 2.8 | . | . | . | . | . | .
CC(=O)c1cccc(NC(=O)c2ccc([N+](=O)[O-])o2)c1 | 0.4 | 16.3* | 0.443* | 89.0* | 82.8* | 101.3* | 18.6* | 70.8* | 10.1 | 12.8 | 84.4*
CCOc1ccc(N2CC(C(=O)NCCN3C(=O)S/C(=C\c4ccc(OC)cc4)C3=O)CC2=O)cc1 (configuration not stated) | -9.6 | 0.9 | 0.717 | 0.9 | -0.5 | . | . | . | . | . | .
Cc1ccc(C=NNC(=O)C2COc3cc4ccccc4cc3O2)o1 (configuration not stated) | . | . | 0.727 | . | . | . | . | . | . | . | .
CN1CCN(c2ccc(NC(=O)c3ccc([N+](=O)[O-])o3)cc2Cl)CC1 | -12.1 | 23.0* | 0.307* | 98.8* | 91.5* | 98.3* | 23.9* | 94.7* | 15.4* | 19.9* | 85.1*
COc1ccc(C2C3C(=O)N(C(C)(C)C)C(=O)C3[C@]3(Cc4ccccc4)C(=O)N(c4cccc(Br)c4)C(=O)N23)cc1 (some centres not stated) | . | . | 0.715 | . | . | . | . | . | . | . | .
CCOC(=O)C1C2COc3ccc(Br)cc3C2N2C(=O)CN(Cc3ccc(OC)cc3)C(=O)[C@@]12C (some centres not stated) | . | . | 0.71 | . | . | . | . | . | . | . | .
SMILES | Tat export inh | phage Ecoli inh | E coli growth-1 | AddAB inh | E coli growth-2 | AddAB confirm | RecBCD counter | bact viab count | RecBCD conf | Ecoli viability | AddAB counter
COc1cc(/C=N\NC(=O)c2ccc(Cn3cc(Br)c([N+](=O)[O-])n3)o2)cc(OC)c1O | 6.7 | 9.2 | . | 44.5* | 23.2* | 52.1* | 5.6* | 38.8* | . | . | .
C[n+]1ccc(/C=C/c2ccccc2O)c2ccccc21 | -0.9 | 0.9 | 0.657 | 0.9 | 0.2 | . | . | . | . | . | .
CN1CC2C(c3ccc(Cl)nc3)C3(c4ccccc4)CC2(C3)C1c1ccccc1 (configuration not stated) | . | . | 0.695 | . | . | . | . | . | . | . | .
COc1cccc(/C=N/NC(=O)c2ccc(-c3ccccc3)cc2)c1O | 2.0 | 19.1* | . | 18.9* | 17.5* | 5.9 | 16.2* | 4.3 | 6.5 | 10.1 | 18.8
N#Cc1ccc(C=NNC(=O)c2ccccc2F)cc1 | . | . | 0.703 | . | . | . | . | . | . | . | .
CCCCc1ccc(S(=O)(=O)NN=C(C)c2ccncc2)cc1 | . | . | 0.68 | . | . | . | . | . | . | . | .
COc1ccc(CNC(=O)C(C)OC(=O)CON=C(C)c2ccc3c(c2)OCO3)cc1 (configuration not stated) | . | . | 0.669 | . | . | . | . | . | . | . | .
FC(F)Sc1ccc(NC(=S)NCc2ccccc2)cc1 | -2.2 | 12.7* | 0.57 | 8.6 | 6.2 | . | . | . | 6.9 | 9.0 | 7.0
O=C1c2ccccc2C(=O)c2[nH]c(=O)[nH]c21 | -22.4 | 16.4* | 0.408* | 15.2* | 10.3* | 17.2* | 17.2* | -6.9 | 15.0* | 14.0 | 29.4*
Nc1nc(=S)c2ncn(C3OC(CO)C(O)C3O)c2[nH]1 (configuration not stated) | -12.0 | 16.6* | 0.521 | 25.0* | 30.2* | 74.1* | 27.1* | 53.9* | 31.5* | 38.1* | 55.4*
NC(=O)C1CC2(CC(c3cccc(NC(=O)c4ccccc4)c3)=NO2)CN1C(=O)C1CCC(=O)N1 (configuration not stated) | . | . | 0.699 | . | . | . | . | . | . | . | .
Cc1ccc(/C=N\NC(=O)c2ccc(Cn3cc(Br)c([N+](=O)[O-])n3)o2)o1 | 4.9 | 12.5* | . | 36.2* | 27.1* | 72.8* | 9.4* | 51.3* | 5.6 | 8.9 | 44.0*
